For 33 compounds, CRC/CRC0 ratio results are on record in PubChem BioAssay AID743360 (Molecular Libraries Program, Specialized Chemistry Center, …, 2014).

Where “and” joins values, the source holds several entries; their conditions need not be identical. Equal values may be shown once. Unmarked numbers belong to inactive results. Calls of active or inactive are those of the source.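 The calls were made as follows: active = calcium retention capacity relative to untreated control above about 1.1 ratio (limit read from the data); inactive = the rest.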

This experiment can be described thus: mitochondrial Ca2+ retention capacity increase – biochemical, dry powder samples, uHTS hits, Calcium Green-5N, dose response (AID 743360). Particulars: isolated mitochondria, Ca retention capacity.
On to `COc1ccc(Cl)cc1C(=O)Nc1cccc(CN2CCN(C(=O)OC(C)(C)C)CC2)c1`, for which the CRC/CRC0 ratio at 12.5 uM (higher = more inhibition) was 1.08.
`O=C(Nc1ccccc1OCc1ccccc1)c1cc(-c2cccc(O)c2)on1`: the CRC/CRC0 ratio at 12.5 uM (higher = more inhibition) was 1.14 (active).
For `O=C(Nc1cccc(Cl)c1)c1cc(-c2cccc(O)c2)on1`, the CRC/CRC0 ratio at 12.5 uM (higher = more inhibition) was 5.47 (active) and 7.74 (active).
For `O=C(Nc1cccc(Cl)c1Cl)c1cc(-c2cccc(O)c2)on1`, the CRC/CRC0 ratio at 12.5 uM (higher = more inhibition) is 4 (active).
The same measure for `COc1ccc(Cl)c(C(=O)Nc2ccc(CCN3CCN(C(=O)OC(C)(C)C)CC3)cc2)c1`: 1.11 (active).
With `COc1ccc(Cl)cc1C(=O)Nc1ccc(CN2CCNCC2)cc1`, the CRC/CRC0 ratio at 12.5 uM (higher = more inhibition) was 1.65 (active).
As to `Cc1ccc(-c2cc(C(=O)Nc3cccc(Cl)c3)no2)cc1`, the CRC/CRC0 ratio at 12.5 uM (higher = more inhibition) was over 1.
In the case of `CCCc1cc(C(=O)Nc2ccc(Br)cc2)no1`, the CRC/CRC0 ratio at 12.5 uM (higher = more inhibition) was 1.02.
In the case of `CN1CCN(CCc2ccc(NS(=O)(=O)c3cc(Cl)cc(Cl)c3)cc2)CC1` it was 1.09; in that of `COc1ccc(Cl)cc1C(=O)Nc1ccc(CCN2CCCCC2)cc1`, 1.51 (active); in that of `COc1ccc(Cl)c(C(=O)Nc2ccc(CCN3CCN(C)CC3)cc2)c1`, over 1.
In the case of `CN1CCN(CCc2ccc(NS(=O)(=O)c3cccc(Cl)c3)cc2)CC1` it was over 1.
The same measure for `COc1c(Cl)cccc1NC(=O)c1cc(-c2cccc(O)c2)on1`: 1.82 (active); for `O=C(Nc1cc(Cl)cc(Cl)c1)c1cc(-c2cccc(O)c2)on1`: 12.1 (active).
With `CN1CCN(c2ccc(NS(=O)(=O)c3cccc(Cl)c3)cc2)CC1`, the CRC/CRC0 ratio at 12.5 uM (higher = more inhibition) was 1.05.
The same measure for `COc1ccccc1C(=O)Nc1ccc(CN2CCCCC2)cc1`: 1.05.
In the case of `COc1ccc(Cl)cc1C(=O)Nc1ccc(N(C)C)cc1` it was 1.18 (active).
In the case of `COc1ccc(NC(=O)c2cc(-c3ccc(Cl)cc3)on2)cc1Cl`, the CRC/CRC0 ratio at 12.5 uM (higher = more inhibition) was over 1.
The same measure for `CC1(C)CCN(CCCC(=O)c2ccc(Br)cc2)CC1`: 1.1 (active); for `CCN(C(=O)c1cc(Cl)ccc1OC)c1ccccc1`: over 1; for `COc1ccc(Cl)cc1C(=O)Nc1ccccc1`: 1.07.
Consider `CN1CCN(c2ccc(NC(=O)c3ccc(OCc4ccccc4)cc3)cc2)CC1`, for which the CRC/CRC0 ratio at 12.5 uM (higher = more inhibition) is 1.08.
In the case of `O=C(Nc1ccc(F)cc1F)c1cc(-c2ccccc2)on1` it was over 1; in that of `COc1ccc(Cl)c(C(=O)Nc2ccc(CN3CCN(C)CC3)cc2)c1`, over 1; in that of `CN1CCN(c2ccc(Cl)cc2NC(=O)/C=C/c2cccc(F)c2)CC1`, 1.53 (active).
As to `O=C(Nc1ccc(CN2CCCCC2)cc1)c1ccc(Cl)c(OCc2ccccc2)c1`, the CRC/CRC0 ratio at 12.5 uM (higher = more inhibition) is 21.3 (active).
The same measure for `O=C(Nc1ccc(CN2CCCCC2)cc1)c1cc(Cl)cc(OCc2ccccc2)c1`: 22.7 (active); for `O=S(=O)(Nc1ccc(CN2CCCCC2)cc1)c1ccc(F)c(Cl)c1`: 1.07.
Take `CCCc1cc(C(=O)Nc2c(F)cc(F)cc2Br)no1`: the CRC/CRC0 ratio at 12.5 uM (higher = more inhibition) is 1.13 (active).
Consider `Cc1ccc(Cl)cc1NC(=O)c1cc(-c2cccc(O)c2)on1`, for which the CRC/CRC0 ratio at 12.5 uM (higher = more inhibition) was 9.18 (active).
The same measure for `O=C(Nc1ccc(OCc2ccccc2)c(Cl)c1)c1cc(-c2cccc(O)c2)on1`: over 1.
For the compound `COc1ccc(Cl)cc1C(=O)Nc1ccc(CCN2CCN(C)CC2)cc1`, the CRC/CRC0 ratio at 12.5 uM (higher = more inhibition) is 1.37 (active).
The same measure for `O=S(=O)(Nc1ccc(CCN2CCCCC2)cc1)c1cc(Cl)cc(Cl)c1`: 1.17 (active).
